Compound activity deposited in PubChem BioAssay by National Center for Advancing Translational Sciences (NCATS).
The list is not random: actives were taken first. Their share in the collection is about 17%.
TDP1 block = inhibitors of human tyrosyl-DNA phosphodiesterase TDP1 | 350,000 compounds, 0.28% hits | Q9NUW8 | recombinant TDP1, AlphaScreen DNA substrate cleavage | Potency, µM (series often up to 130 µM), for the others: at the highest dose activity change, negative = inhibition, hits mostly inhibitors; note: % is set by controls: 0 for no effect and ±100 for the full control effect; nearly all actives have a fitted effect of over 40% in size
Target sequence (Q9NUW8 whole entry, looked up): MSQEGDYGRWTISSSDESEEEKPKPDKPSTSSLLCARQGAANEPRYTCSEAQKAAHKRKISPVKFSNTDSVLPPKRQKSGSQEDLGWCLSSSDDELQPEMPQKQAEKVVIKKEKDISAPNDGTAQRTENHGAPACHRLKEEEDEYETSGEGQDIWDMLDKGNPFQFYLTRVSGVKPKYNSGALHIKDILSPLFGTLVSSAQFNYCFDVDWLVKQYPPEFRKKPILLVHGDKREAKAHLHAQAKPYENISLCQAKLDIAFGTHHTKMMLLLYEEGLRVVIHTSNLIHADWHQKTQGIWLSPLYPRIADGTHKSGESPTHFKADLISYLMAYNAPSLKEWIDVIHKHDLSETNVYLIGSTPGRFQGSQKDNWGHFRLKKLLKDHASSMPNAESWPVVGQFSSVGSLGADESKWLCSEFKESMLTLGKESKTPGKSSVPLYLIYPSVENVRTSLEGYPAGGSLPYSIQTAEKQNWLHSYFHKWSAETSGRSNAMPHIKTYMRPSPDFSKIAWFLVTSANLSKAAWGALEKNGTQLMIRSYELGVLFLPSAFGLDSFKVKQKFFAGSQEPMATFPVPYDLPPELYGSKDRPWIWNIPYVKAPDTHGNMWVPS
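Recombinant E. coli-expressed Tdp1 (1 nM) preincubated with compound 15 min at RT, then 5'-biotin/3'-phosphotyrosine-FITC DNA substrate (15 nM) added for 5 min. AlphaScreen beads (10 ug/ml) added, 10 min RT; tyrosine-FITC cleavage read as signal loss.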
DT40 TDP1 no CPT = qHTS for Inhibitors of human tyrosyl-DNA phosphodiesterase 1 (TDP1): qHTS in cells in absence of CPT | DT40 Tdp1-/- hTDP1 cells, no CPT, ATP luminescence, 48 h | Potency, µM (doses to about 46.2 µM), inactives show top-dose activity change, negative = growth inhibition, actives largely listed as inhibitors | 420,000 compounds, 15% hits | AID 686978, 2013; note: % is set by controls: 0 for no effect and ±100 for the full control effect; nearly all actives have a fitted effect of over 55% in size
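Readout: luminescence from CellTiter-Glo after 30 min in the dark at RT. Cells: DT40 Tdp1-/- with stable hTDP1, 400/well. Exposure: compounds alone, ≥48 hr, 37 °C.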
DT40 TDP1 CPT = DT40-hTDP1 cell growth loss with CPT; chicken DT40 Tdp1-/-;hTDP1 cells + 20 nM CPT, ATP luminescence, 48 h; Potency, µM (titrated, usually from 46.2 µM), for inactives: top-dose activity change, negative = growth inhibition, most hits filed as inhibitors; 420,000 compounds, 12% hits; AID 686979; note: % is set by controls: 0 for no effect and ±100 for the full control effect; nearly all actives have a fitted effect of over 55% in size
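Chicken DT40 Tdp1-/- cells complemented with human TDP1, 400 cells/well, exposed to compounds plus 20 nM camptothecin for at least 48 h at 37 C; viability read as ATP content by CellTiter-Glo luminescence.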
ClpP mod = qHTS Assay for Activators of ClpP; ATP-dependent Clp protease proteolytic subunit (Bacillus subtilis (strain 168)), P80244; purified B. subtilis ClpP, FRET peptide cleavage, 20 min; Potency, µM (series often up to 57.5 µM), for inactives: at the highest dose activity change, negative = active; 340,000 compounds, 1.9% hits; active = well fitted falling curve with a large enough effect; inconclusive = small, poorly fitted or top-dose-only effect; inactive = no such curve, though single readings can be large or run the other way; note: the source files actives as falling curves though it sought activators and does not explain the sign; nearly all actives have a fitted effect of over 65% in size
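Buffer: 100 mM Tris/HCl pH8, 100 mM KCl, 0.05% low protease BSA, 2.5% glycerol, 0.01% Tween-20. ClpP 10 microg/mL final; 20 min RT; delta FRET normalized to ADEP and DMSO controls.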
Active calls of the source: *; ? = inconclusive; / = no result given; [ ] = remark or other dose. Unless noted, calls come from the whole dose curve; as a rule, active = well fitted curve in the direction sought with a large enough effect; inconclusive = small, poorly fitted or top-dose-only effect, or another doubt; inactive = no such curve, though single readings can be large; an effect the other way counts as inactive or inconclusive. Potency is the fitted concentration of half-maximal effect.

SMILES | TDP1 block | DT40 TDP1 no CPT | DT40 TDP1 CPT | ClpP mod
Cc1nc(-c2ccccc2)sc1C(=O)Nc1ccccc1F | / | -21% | -1% | 0%
O=S1(=O)CCN2N=C(C3CC3)SC2=N1 | 1% | -13% | 14% | /
O=C(CSc1nnc(CNc2ccccc2)o1)N1CCCc2ccccc21 | 2% | -30% | 3% | 2%
CCN(CC)S(=O)(=O)c1ccc2c(c1)N(CC(=O)NCCCN1CCN(c3ccc(OC)cc3)CC1)C(=O)CO2 | 2% | ? | -23% | -2%
CC(C)(C)C(=O)OCC1OC(n2cnc(C(N)=O)n2)C(O)C1O (configuration not stated) | 2% | ? | 16µM* | 4%
NC(=O)c1ncn([C@@H]2O[C@H](CO)[C@@H](O)[C@H]2O)c1N | 17% | -1% | -3% | /
COc1cc(NC(=O)Cn2cnc(S(=O)(=O)N3CCc4ccccc43)c2)cc(OC)c1OC | 3% | ? | -13% | /
C/C(=N\Nc1ccc(S(N)(=O)=O)cc1[N+](=O)[O-])c1ccc2c(c1)OCO2 | 4% | 15µM* | -28% | /
COc1ccccc1CNC(=O)[C@@H](NC(=O)C1CCN(C(=O)[C@@H]2CCCN2)CC1)C(C)C | / | -6% | 15% | -5%
O=C(N/N=C/c1sc(N2CCOCC2)nc1-c1ccccc1)c1cccc(S(=O)(=O)N2CCOCC2)c1 | 4% | 4.6µM* | 4.6µM* | 1%
NC(=O)c1cc(S(=O)(=O)NCCCc2ccccc2)cs1 | / | ? | ? | 0%
COc1ccc(S(=O)Cc2ccc(C(=O)N3CCN(c4cccc(C)c4C)CC3)o2)cc1 (configuration not stated) | 2% | 0.92µM* | 0.58µM* | 0%
Cc1ccc2c(c1)c1ccc3c(c1n2C)C(=O)C=CC3=O | 10% | 0.58µM* | 0.52µM* | 0%
COc1cccc(C2=NCCc3cc4c(cc32)OCO4)c1OC | 3% | ? | -3% | -3%
O=C(CCc1nnc(CCc2ccccc2)o1)NC(c1cccnc1)C(F)(F)F (configuration not stated) | / | 2% | -13% | -2%
CC1CN(S(=O)(=O)c2cccc(C(=O)Nc3ccc(S(=O)(=O)NC4=NCCCCC4)cc3)c2)CC(C)O1 (configuration not stated) | / | ? | ? | 1%
O=C(COc1ccc(C(=O)c2ccccc2)cc1)NC1CCCCCC1 | 0% | 16µM* | 26µM* | -3%
CC(C(=O)c1ccc(-c2ccccc2)cc1)[n+]1cccc(C(N)=O)c1 (configuration not stated) | 4% | -10% | 11% | 1%
Cc1ccc(S(=O)(=O)N2CCOCC2)cc1C(=O)NNC(=O)c1ccoc1C | 3% | -8% | -1% | -2%
N=c1c2c(-c3ccccc3)c(-c3ccccc3)n(Cc3ccco3)c2ncn1CCO | 3% | 6.5µM* | 7.3µM* | 1%
[O-]/[N+](=C\c1ccncc1)c1ccccc1 | 0% | ? | 21µM* | -8%
O=C(CS(=O)(=O)c1ccccc1)Nc1ccc(Cl)cn1 | 2% | -2% | 7% | -1%
COc1ccc(Nc2nc(Nc3ccc(OC)cc3OC)nc(N3CCN(C)CC3)n2)c(OC)c1 | 8% | 16µM* | ? | -16%
Cc1cc(C)cc(-n2c(C)cc(C(=S)N3CCOCC3)c2C)c1 | -3% | 12µM* | ? | -2%
C[C@H](CO)N1C[C@H](C)[C@@H](CN(C)C(=O)NC2CCCCC2)Oc2ccc(NC(=O)C3CC3)cc2C1=O | / | -18% | -9% | -2%
SMILES | TDP1 block | DT40 TDP1 no CPT | DT40 TDP1 CPT | ClpP mod
CCOC(=O)c1ccc(N2C(=O)C(CC(N)=O)N(CCc3ccc(OC)c(OC)c3)C2=S)cc1 (configuration not stated) | 6% | 10% | 17% | /
Cn1nc(NC(=O)CC23CC4CC(CC(C4)C2)C3)c2c(F)cccc21 | -2% | -21% | -28% | -5%
Cc1ccc(NS(=O)(=O)c2ccc(C(=O)N3CCCCCCC3)cc2)cc1 | 1% | ? | 23µM* | 0%
CCc1nc2ccc(C(=O)NCc3ccc(OC)cc3)cn2c1N(C)C(=O)Cc1ccccc1 | / | 21µM* | ? | -5%
COc1ccc2c(c1)C(=O)[C@@H](O)[C@H](c1ccc(OC)c(Br)c1)O2 | 6% | ? | 21µM* | 0%
NC1=NC[C@H](Cc2ccc(O)cc2)N1CCc1cccc2ccccc12 | 1% | 15µM* | 18µM* | 0%
O=C(CSc1ccc(-c2cccs2)nn1)Nc1cccc(F)c1 | 3% | 23µM* | 15µM* | ?
CC1(C(=O)NS(=O)(=O)c2cccc(C#N)c2)CCN1C(=O)Cc1ccccc1 (configuration not stated) | / | 1% | 9% | -1%
O=[N+]([O-])c1ccc(OC(F)F)c(/C=N/n2cnnc2)c1 | -3% | 6.5µM* | 5.8µM* | /
COC(=O)N/N=C/c1cn(CCOc2ccccc2)c2ccccc12 | / | ? | 0% | /
Cc1nc(NCc2cnn(C)c2)sc1-c1ccn(-c2cccc(F)c2)n1 | / | -24% | 22%[9.04 µM] | /
CCCNC(=O)c1ccc2c(=O)c(O)c(-c3ccsc3)[nH]c2c1 | -4% | 18µM* | ? | -10%
CC1(C)Cc2c(ccc3ccccc23)/C(=C/C(=O)N2CCCCC2)N1 | 8% | 15µM* | 16µM* | -2%
Cc1ccc(-n2nc3c(N4CCC(C(=O)N5CCCCC5)CC4)nnc(C)c3c2C)cc1 | 0% | 23µM* | ? | ?
Cc1ccc(NC(=O)NCc2nc3ccccc3n2C)cc1 | 4% | 23µM* | ? | /
c1ccc(CN(Cc2ccccc2)C(c2ccnc3ccccc23)c2nnnn2-c2ccc3c(c2)OCCO3)cc1 (configuration not stated) | / | 23µM* | ? | -1%
Nc1nc2ccccc2nc1N | 6% | 5% | -15% | 14µM*
Cc1ccc(CNC(=O)c2sc3nc(C)cc(C)c3c2-n2cccc2)cc1 | -6% | ? | -24% | -3%
OCCC1CN(Cc2cnc(-c3cccc4ccccc34)nc2)CCN1C1CCCCC1 (configuration not stated) | 9% | 18µM* | 23µM* | -11%
Cc1ccc(S(=O)(=O)N(CCCN2CCCC2=O)Cc2cc3c(C)ccc(C)c3[nH]c2=O)cc1 | 10% | 23µM* | 18µM* | -25%
CCOC(=O)c1ccc(NC(=O)C2CCCN(c3cnccn3)C2)cc1 (configuration not stated) | 3% | 15µM* | ? | ?
